HEK293 tox = kills HEK 293 cells | HEK 293 viability, ATP luminescence (CellTiter-Glo), 48-72 h | Potency, µM (titrated, usually from 115 µM), without a hit: at the top dose activity change, negative = cytotoxicity, usual class: inhibitors | actives 6.6% (n = 94,000); further: nearly all actives have a fitted effect of over 60% in size
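HEK 293 cells seeded at 250 cells/well were exposed to compound for 48 or 72 hr at 37 degree Celsius. Viability taken as ATP content by CellTiter-Glo luminescence.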
FLuc inh = blocks purified firefly luciferase enzyme activity | P08659 | purified P. pyralis luciferase, luminescence, biochemical | Potency, µM (top dose mostly 115 µM), most hits filed as inhibitors | actives 2.5% (n = 76,000) | AID 1347043; further: nearly all actives have a fitted effect of over 65% in size
Target sequence (P08659 whole entry, looked up): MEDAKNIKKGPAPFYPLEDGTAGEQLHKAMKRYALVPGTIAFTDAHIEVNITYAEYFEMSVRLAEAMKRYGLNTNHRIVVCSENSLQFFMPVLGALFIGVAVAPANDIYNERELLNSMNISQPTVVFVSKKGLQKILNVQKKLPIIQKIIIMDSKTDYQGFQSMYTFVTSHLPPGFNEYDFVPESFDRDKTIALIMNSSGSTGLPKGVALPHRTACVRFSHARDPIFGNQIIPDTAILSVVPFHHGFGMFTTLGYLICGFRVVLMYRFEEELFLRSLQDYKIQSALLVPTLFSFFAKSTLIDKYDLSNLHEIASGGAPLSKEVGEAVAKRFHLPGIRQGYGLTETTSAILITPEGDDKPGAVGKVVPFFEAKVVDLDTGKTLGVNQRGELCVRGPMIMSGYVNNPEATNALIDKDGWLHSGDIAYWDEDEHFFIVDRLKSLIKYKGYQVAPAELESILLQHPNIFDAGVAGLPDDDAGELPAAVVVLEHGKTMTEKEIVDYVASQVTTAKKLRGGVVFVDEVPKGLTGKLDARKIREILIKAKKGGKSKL
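Purified 10nM P. pyralis luciferase with 10uM D-luciferin and 10uM ATP in 50mM Tris acetate pH 7.5, 10mM Mg acetate, 0.01% Tween-20, 0.05% BSA. qHTS titration; luminescence read by CCD imager.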
3T3 cytotox = cytotoxic compounds in NIH 3T3 cells; NIH 3T3 viability, CellTiter-Glo ATP luminescence, 48-72 h; Potency, µM (series often up to 96.7 µM), inactives show at the top dose activity change, negative = cytotoxicity, most hits filed as inhibitors; actives 4.3% (n = 94,000); AID 1345082; further: nearly all actives have a fitted effect of over 55% in size
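Cytotoxicity is measured as loss of cellular ATP: NIH 3T3 cells (400/well) are exposed to compound for 48 or 72 hr at 37 °C, then CellTiter-Glo luminescence is imaged after 10 min at room temperature.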
NPR1 antag = human Npr1 receptor antagonism | AID 1347048 | actives 1.6% (n = 76,000) | P16066 | Potency, µM (top dose mostly 46.3 µM), inactives show at the highest dose activity change, negative = inhibition, usual class: inhibitors | HEK293 hNpr1 GloSensor cGMP, ANP-stimulated luminescence; calls by dose curve; further: nearly all actives have a fitted effect of over 60% in size
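HEK293 cells stably expressing human Npr1 and cGMP GloSensor pGS-40F, loaded 2 h with 2% GloSensor reagent, given compound 30 min at room temperature. Luminescence read before and 20 min after 0.1 nM hNppA.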
* marks the source's active call; other numbers are inactive results; i = inactive; ? = inconclusive; / = no result given; [ ] = remark or other dose. Rows were chosen to be rich in hits. Some 11% of all compounds tested hit in one or more screens of this group. Unless noted, the call rests on the fitted dose curve; in most records, active means well fitted curve in the direction sought with a large enough effect; inconclusive means small, poorly fitted or top-dose-only effect, or another doubt; inactive means no such curve, though single readings can be large; an effect the other way counts as inactive or inconclusive. On the % scale 0 is the no-effect control and ±100 the full control effect; potency means the concentration at half of the fitted maximal effect.

SMILES	HEK293 tox	FLuc inh	3T3 cytotox	NPR1 antag
CCc1cccc(NC(=O)C2CCN(C(=O)c3ncn4c3COC(c3ccc(OC)cc3)C4)CC2)c1 (configuration not stated)	-4%	?	-2%	1%
Cc1ccc2nc(NC(=O)C3CC(=O)N(c4n[nH]c5cccc(F)c45)C3)sc2c1 (configuration not stated)	25µM*	i	32µM*	-11%
O=C(Nc1cc(-c2ccccn2)nn1-c1ccccc1)C1CC1	-5%[172 µM]	/	-9%[138 µM]	/
COc1ccc(Cc2nnc3ccc(C(=O)NCCCc4ccccc4)cn23)cc1	-22%	/	?	/
CC(=O)N1CCC2(CC1)OC(=O)N(Cc1ccccc1F)C2(C)c1ccccc1 (configuration not stated)	-3%[172 µM]	i	35µM*	-2%[70.6 µM]
O=C(c1ccc(F)cc1)N1CCC(C(=O)N2CCC(N3CCCC3=O)CC2)CC1	-6%	/	i	/
O=C1Cc2c(-c3ccccc3OCc3ccccc3)n[nH]c2CN1Cc1ccccc1	50µM*	i	?	-21%[70.6 µM]
Cc1ccc(-n2nc(C)c([C@H]3C=C[C@@H](OC(=O)N[C@H](C)c4ccccc4)C3)c2C)cc1Cl	?	i	?	-19%
CSc1ccc(-c2cccc(CN3CCC(NC(=O)Nc4ccccc4F)CC3)c2)cc1	18µM*	/	13µM*	/
CCn1cc(S(=O)(=O)N2CCCC(Cc3noc(-c4cnccn4)n3)C2)cn1 (configuration not stated)	-11%	i	-38%	6%
CCCC(O)CN1CCC(=O)N(Cc2ccccc2)Cc2cc(F)ccc21 (configuration not stated)	79µM*	/	?	/
O=[S+]1([O-])NCC2(CCN(Cc3ccc(OC(F)(F)F)cc3)CC2)Nc2ccccc21	40µM*	i	?	1%
CNC(=O)c1cc(C)nc2onc(C3CCCN3C(=O)C3CCCCC3)c12 (configuration not stated)	-10%	/	-28%	/
CSc1ccc(-c2cccc(CN3CCC(NC(=O)c4ccc(Cl)nc4)CC3)c2)cc1	?	/	-3%	/
Cn1ncc2c(C(=O)Nc3cccnc3)cc(-c3ccccc3F)nc21	?	/	-17%	/
CCOCCNC(=O)C1CCCN(Cc2cccc(-c3ccccc3OC)c2)C1 (configuration not stated)	40µM*	/	?	/
O=C(NCc1ccc(Cl)cc1)c1ccc2nnc(Cc3ccc(Cl)cc3)n2c1	45µM*	/	32µM*	/
O=C(NCCC1CCN(C(=O)Nc2cccc(F)c2)CC1)c1ccccc1	-5%	?	-24%	2%
CC(C)N1CCC(N2CCCC2C(=O)Nc2cccc(-n3cccn3)c2)CC1 (configuration not stated)	i	i	-11%	-1%
COc1cccc(C(=O)N2CCC3(C2)C(=O)N(CCc2ccccc2)c2ccccc23)c1 (configuration not stated)	45µM*	i	?	-11%
N#Cc1cccc(C(=O)NC2CCCN(c3cc(-c4ccc(F)cc4)[nH]n3)C2)c1 (configuration not stated)	?	i	?	?
O=C(Nc1ccc2oc(-c3ccccc3)nc2c1)C1CCN(c2cnn(Cc3ccccc3)c(=O)c2)C1 (configuration not stated)	-4%	?	-1%	-2%
CCN1C[C@H]2COc3cc(OC)ccc3[C@H]2N(C(=O)c2ccccc2OC)CCC1=O	-15%	/	?	/
O=C(Nc1ccc(Cl)cc1)N1CCN(Cc2ccccc2-c2cccnc2)CC1	?	/	35µM*	/
Cc1cccc(NC(=O)Cn2c(C)cc3nc4n(c(=O)c32)CCCCC4)c1C	-13%	i	-28%	-3%
SMILES	HEK293 tox	FLuc inh	3T3 cytotox	NPR1 antag
CNC(=O)c1cc(C2CC2)nc2c1c(C1CCN(C(=O)c3cccc(OC)c3)C1)nn2C (configuration not stated)	79µM*	/	?	/
CN(C)C(=O)N1CCN(c2nccc(Nc3ccccc3F)n2)CC1	-17%	/	-30%	/
Cc1ccccc1-c1cc2c(nc1-c1ccccc1)nc(C(=O)NCCN(C)C)n2C	35µM*	i	25µM*	?
CN1CCC2(C1)CN(CC1CC1)c1ccc(C(=O)Nc3ccccc3)cc12 (configuration not stated)	?	?	?	-1%[70.6 µM]
Cn1cc(CN[C@H]2[C@H](O)[C@H](O)C[C@@H]2c2cccnc2)c2ccccc21	100µM*	i	?	1%[70.6 µM]
Cc1nn2c(c1-c1cccnc1N1CCOCC1)N(CCCc1ccccc1)CCC2	50µM*	i	?	?
O=C1CN(C(=O)c2ccc(Cl)cc2)CC(O)CN1Cc1ccc(Cl)cc1 (configuration not stated)	?	/	-40%	/
Cc1nn(Cc2ccccc2)c(C)c1[C@@H]1C=C[C@@H](NC(=O)c2ccco2)C1	71µM*	i	?	-2%[70.6 µM]
COc1ccc(-c2ccc3onc(C)c3n2)cc1OC	?	i	40µM*	-2%[70.6 µM]
CC(=O)N1CCCC(C(=O)N2CCCC(c3nc4ccncc4[nH]3)C2)C1 (configuration not stated)	2%	/	-2%	/
COc1cccc(NC(=O)c2ccnc(-c3nnc4ccc(Nc5ccccc5)nn34)c2)c1	40µM*	i	35µM*	-26%
COc1ccccc1-c1[nH]nc2ncc(-c3ccccc3F)nc12	?	i	35µM*	-24%[70.6 µM]
Cc1cnc(CCNC(=O)Cn2c(=O)oc3ccccc32)n1C1CC1	-22%	i	-11%	3%
CCc1nncn1C1CCN(S(=O)(=O)c2ccc(Cl)s2)CC1	?	/	-26%	/
O=C1NC(=NC2CCCC2)C2(CCN(Cc3ccc(F)cc3)C2)N1c1cccnc1 (configuration not stated)	-15%	/	22µM*	/
COc1ncc(-c2ccnc(-c3nnc(C)n3CCc3ccccc3)c2)cn1	-5%[172 µM]	i	100µM*	5%[70.6 µM]
O=C(Cn1nc2c(cc1=O)CCCCC2)Nc1nc2ccccc2s1	?	i	-7%	3%
CCn1ccnc1CN(CC1CCN(CCc2ccccc2C)CC1)C1CCCC1	?	i	?	0%
O=C(NC1CCCN(c2cc(-c3ccc(F)cc3)[nH]n2)C1)c1ccccc1 (configuration not stated)	?	?	?	-13%
COc1cccc(CN2CC[C@@H]3C(=O)NCCCCCCN(Cc4ccncc4)[C@@H]3C2)n1	-12%	i	-15%	0%
COc1ccccc1-c1[nH]nc2ncc(-c3cnn(C)c3)nc12	35µM*	i	?	3%[70.6 µM]
COc1ccc(-c2ccc3ncn(C)c(=O)c3n2)cc1OC	?	i	35µM*	0%[70.6 µM]
CNC(=O)c1cc(-c2cnn(C)c2C)cc2c1OCCN2Cc1cccnc1	-4%[172 µM]	i	45µM*	1%[70.6 µM]
COc1ccc2[nH]c3c(c2c1)CCNC31CCN(C(=O)c2ccc(C)s2)CC1	11µM*	i	?	2%
Cc1ccc(C2Cn3nnc(C(=O)N4CCC(C(=O)NCc5cc(F)cc(F)c5)CC4)c3CO2)cc1 (configuration not stated)	-6%	16µM*	i	-1%

From PubChem
